# ± gives the standard deviation.
# Key:
# Settings in all cases: modulator concentration 10 µM
# [1] = tested on: RAW-Dual (murine macrophage reporter line); assay: NF-kB reporter (SEAP) activity fold change vs agonist alone; higher = enhanced NF-kB activity
# How it was run: (§1)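 RAW-Dual murine macrophage reporter cells were plated at 50 000 per well in 384-well plates, pin-transferred compound to 10 μM final, and pre-incubated for 1 hour at 37 °C before a PRR agonist was added and the cells incubated overnight. NF-κB activity was read from supernatant SEAP with QUANTI-Blue at 620 nm absorbance, and IRF activity from Lucia luciferase with QUANTI-Luc by luminescence. Each signal was expressed as fold change by dividing by the mean agonist-only control on the same plate. Two replicate plates were averaged, with errors obtained by propagation.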
# [2] = tested on: RAW-Dual (murine macrophage reporter line); assay: IRF reporter (Lucia luciferase) activity fold change vs agonist alone; higher = enhanced IRF activity
# How it was run: as §1
# [3] = tested on: RAW-Dual (murine macrophage reporter line); assay: viability score (confluency relative to resting cells, overnight) (fraction); higher = more viable, active = viable (0.7 or more)
# How it was run: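 A compound met the cutoff when both of two confluency masks exceeded 70% of resting cells. Those masks were made with IncuCyte software from IncuCyte images of RAW-Dual macrophages treated overnight at 10 μM final. This is the basis of the viability score, which is confluency relative to resting cells.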
# [4] = agonist: CpG ODN 1826 0.5 ug/mL
SMILES,"NF-kB reporter [1, 4]",NF-kB reporter ([1]; agonist: LPS 0.1 ug/mL),NF-kB reporter ([1]; agonist: MPLA […]),IRF reporter ([2]; agonist: 3'3'-cGAMP 10 ug/mL),IRF reporter ([2]; agonist: LPS 0.1 ug/mL),IRF reporter ([2]; agonist: MPLA […]),viability score [3]
CCN(CCCc1ccccc1)CCCc1ccccc1.O=C(O)CC(O)(CC(=O)O)C(=O)O,1.32 ± 0.057,1.4 ± 0.11,2.08 ± 0.29,0.265 ± 0.014,0.448 ± 0.079,0.468 ± 0.11,0.991 (active)
CC(=O)OC(OC(C)=O)c1ccc([N+](=O)[O-])s1,0.0633 ± 0.01,0.0636 ± 0.0089,0.156 ± 0.012,0.0166 ± 0.0041,0.0362 ± 0.0098,0.0457 ± 0.011,0.177 (inactive)
Br.O=S(=O)(c1ccc(-c2csc(Nc3ccc(Cl)cc3)n2)cc1)N1CCOCC1,0.997 ± 0.09,1.09 ± 0.071,1.09 ± 0.038,0.907 ± 0.17,1.11 ± 0.046,1.06 ± 0.1,0.995 (active)
CCCn1c(C(O)(c2ccccc2)c2ccccc2)nc2ccccc21,0.514 ± 0.034,1.07 ± 0.082,0.736 ± 0.05,1.3 ± 0.08,1.1 ± 0.086,1.04 ± 0.19,0.888 (active)
COc1ccc(S(=O)(=O)NCc2ccnc(N3CCOCC3)n2)cc1Cl,1.02 ± 0.052,1.02 ± 0.08,0.919 ± 0.1,1.07 ± 0.06,1.07 ± 0.079,1.08 ± 0.4,1 (active)
COc1cc2nc(N3CCN(C(=O)C4CCCO4)CC3)nc(N)c2cc1OC.Cl (configuration not stated),0.503 ± 0.069,0.98 ± 0.24,0.904 ± 0.054,0.913 ± 0.055,1.34 ± 0.31,1.07 ± 0.14,0.988 (active)
OC1(c2ccc(Cl)c(C(F)(F)F)c2)CCN(CCCC(c2ccc(F)cc2)c2ccc(F)cc2)CC1,0.101 ± 0.0057,0.173 ± 0.12,0.103 ± 0.0063,0.0719 ± 0.0038,0.145 ± 0.11,0.0408 ± 0.004,0.0235 (inactive)
O=C(CSc1nnc(COc2ccc(Cl)cc2)o1)N1CCCc2ccccc21,0.883 ± 0.044,1.12 ± 0.11,0.853 ± 0.086,0.885 ± 0.044,0.823 ± 0.05,0.866 ± 0.29,1.01 (active)
COc1ccc(Nc2nc(Nc3ccc4ncccc4c3)nc(N3CCOCC3)n2)cc1,0.279 ± 0.013,1.36 ± 0.11,2.85 ± 0.15,0.34 ± 0.015,1.61 ± 0.24,2.74 ± 0.57,0.904 (active)
CC[C@H](C)C(=O)O[C@H]1C[C@@H](C)C=C2C=C[C@H](C)[C@H](CC[C@@H]3C[C@@H](O)CC(=O)O3)[C@H]21,2.37 ± 0.12,1.5 ± 0.12,1.77 ± 0.078,0.639 ± 0.058,0.795 ± 0.055,0.776 ± 0.17,0.238 (inactive)
COc1ccc(C2C3=C(CC(c4ccccc4)CC3=O)Nc3ccccc3N2C(=O)C(C)C)cc1OC (configuration not stated),1.02 ± 0.089,1.05 ± 0.063,1.01 ± 0.071,1.02 ± 0.025,1.56 ± 0.21,1.2 ± 0.087,1.01 (active)
COc1cc(C(=O)NCCCCc2ccccc2)cc(OC)c1OC,1.09 ± 0.095,1.04 ± 0.068,0.994 ± 0.034,0.906 ± 0.14,0.993 ± 0.068,0.983 ± 0.14,0.995 (active)
COc1ccc(-c2oc(N=Cc3ccccc3O)c(C#N)c2-c2ccc(OC)cc2)cc1,0.895 ± 0.075,1.21 ± 0.079,0.997 ± 0.035,0.921 ± 0.2,1.05 ± 0.089,1.12 ± 0.18,1 (active)
Cc1cccc(C(=O)NC2CCC(F)(F)CC2)c1,1.07 ± 0.068,0.934 ± 0.082,1.03 ± 0.058,0.823 ± 0.034,1.1 ± 0.058,0.99 ± 0.2,1 (active)
CC1=NN(C(=O)c2cccnc2)C(O)(c2ccccc2)C1 (configuration not stated),0.893 ± 0.071,0.969 ± 0.1,0.949 ± 0.041,0.951 ± 0.09,1.05 ± 0.13,1.1 ± 0.2,0.994 (active)
CC(=O)Nc1ccc(NC(=S)NC(=O)C=Cc2ccc(Cl)cc2)cc1,1.08 ± 0.069,1.09 ± 0.096,0.946 ± 0.025,0.838 ± 0.089,0.932 ± 0.1,0.787 ± 0.22,0.991 (active)
Cc1cccc(N2C(=O)C(=Cc3cccc([N+](=O)[O-])c3)SC2=S)c1C,0.964 ± 0.1,1.02 ± 0.094,0.937 ± 0.06,0.853 ± 0.035,1.57 ± 0.17,1.29 ± 0.11,0.989 (active)
CCOC(=O)C(CCCOc1c(C)cc(Cl)cc1C)C(=O)OCC,0.961 ± 0.078,0.909 ± 0.069,1.08 ± 0.086,0.985 ± 0.04,0.95 ± 0.045,1.22 ± 0.17,0.997 (active)
CCOC(=O)c1ccc(-c2ccc(C=C(C#N)C(=O)Nc3ccc(F)cc3)o2)cc1,0.979 ± 0.09,1.08 ± 0.063,1.05 ± 0.068,0.929 ± 0.042,1.29 ± 0.25,1.06 ± 0.14,1.01 (active)
COc1ccc(C(=O)Nc2cc(C)nc3c(C)cc(C)cc23)cc1OC,0.763 ± 0.18,0.948 ± 0.054,0.838 ± 0.055,0.501 ± 0.038,0.767 ± 0.15,0.746 ± 0.07,0.589 (inactive)
CC(=O)Nc1ccc(C(=O)CSc2nnc[nH]2)cc1,0.771 ± 0.06,0.877 ± 0.072,1.01 ± 0.087,0.916 ± 0.045,1.33 ± 0.086,1.47 ± 0.14,1.01 (active)
CC(O)Cn1cnc2c1c(=O)n(C)c(=O)n2C (configuration not stated),1.06 ± 0.082,1.06 ± 0.065,1.01 ± 0.036,0.99 ± 0.07,0.972 ± 0.11,0.957 ± 0.11,0.998 (active)
Cc1c(Cl)cccc1Nc1ccccc1C(=O)O,1.16 ± 0.17,1.14 ± 0.3,0.887 ± 0.052,0.938 ± 0.043,1.34 ± 0.26,1.13 ± 0.28,1 (active)
NCCCCC(=O)O.O=C1c2ccccc2C(=O)C1[N+](=O)[O-],0.788 ± 0.16,0.975 ± 0.076,0.843 ± 0.1,0.929 ± 0.025,1.13 ± 0.16,1.31 ± 0.13,1 (active)
Br.NC(=O)C(c1ccccc1)(c1ccccc1)[C@@H]1CCN(CCc2ccc3c(c2)CCO3)C1,0.471 ± 0.18,1.25 ± 0.27,1.53 ± 0.37,0.485 ± 0.015,1.15 ± 0.41,1.41 ± 0.22,0.975 (active)
CCOC(=O)N1CCC(=C2c3ccc(Cl)cc3CCc3cccnc32)CC1,1.07 ± 0.24,1.09 ± 0.21,0.953 ± 0.053,0.725 ± 0.04,1.06 ± 0.097,1.33 ± 0.29,0.989 (active)

# From the supplement of paper PMC10646978
